A selection: hits, their analogues and other compounds. The true share with any hit is near 5.9%.
DAX1 inh = DAX1 (NR0B1) inhibitors, primary screen, cell-based, HEK293, Gal4-DAX1, luciferase luminescence. actives 0.99% (n = 340,000). Nuclear receptor subfamily 0 group B member 1 (Homo sapiens), P51843. AID 504766, 2011. inhibition, % at 6.75 µM. HEK293 Gal4-DAX1 luciferase reporter;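 active = inhibition above the mean over all tested compounds plus 3 SD, cut at about 4.2% in these data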;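 also: 0% = DAX1-transfected cells with DMSO and 100% = empty-vector control cells with DMSO; inhibition shows as a rise in luminescence from relieved DAX1 repression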
Target sequence (P51843 207-470 limits assumed): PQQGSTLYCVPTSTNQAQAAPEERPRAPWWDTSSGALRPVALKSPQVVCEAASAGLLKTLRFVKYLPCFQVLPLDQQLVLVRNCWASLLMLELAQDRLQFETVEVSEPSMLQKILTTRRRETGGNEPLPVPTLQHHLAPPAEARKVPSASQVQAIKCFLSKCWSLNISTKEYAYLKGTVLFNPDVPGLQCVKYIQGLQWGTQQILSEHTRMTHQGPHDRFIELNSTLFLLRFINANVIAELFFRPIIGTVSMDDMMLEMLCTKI
HSF1 activator = HSF-1 activators, primary screen, NIH3T3-HGL cells, MG132 stress, luminescence, single point; NIH3T3-HGL HSF-1 luciferase reporter, 8 h; 100% = twice DMSO control signal; activation, % at 9 µM; actives 1.7% (n = 300,000); AID 504408, 2011;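 active = mean replicate activation of at least 50% with a set share of replicates each reaching 50%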;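 also: 0% = median of the neutral control wells and 100% = twice that signal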
AHR activator = AHR activators, primary screen, cell-based, luminescence, luciferase reporter, human; AHR-responsive luciferase reporter cells; activation, % at 5 µM; actives 2.5% (n = 320,000); in the data active = activation above about 47%;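 also: 0% = vehicle wells and 100% = reference agonist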
HSP90 refold inh = HSP90 inhibitors, primary screen, cell lysate, luminescence | Heat shock protein HSP 90 (rabbit reticulocyte lysate; luciferase refolding) | Rabbit reticulocyte lysate, luciferase refolding luminescence, 3 h | inhibition, % at 5.6 µM | actives 0.91% (n = 290,000) | AID 1789, 2009;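 active = inhibition above the screen-wide mean plus 3 SD, computed separately per campaign, cut at about 16% in these data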;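 also: 0% = DMSO wells and 100% = 60 µM geldanamycin wells; inhibitors lower the luminescence because luciferase stays unfolded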
FXN GAA850 act = FXN promoter activators, primary screen, cell-based, luciferase luminescence, HEK293 lucGAA850 | HEK293 lucGAA850 FXN promoter luciferase reporter, 24 h; percent of 10 µM SAHA response | activation, % at 6 µM | actives 0.56% (n = 360,000) | AID 540364, 2011;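 active = activation above the average of all compounds screened plus 3 SD, cutoff fixed separately per campaign, cut at about 7.5% in these data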;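 also: 0% = DMSO wells and 100% = 10 µM SAHA wells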
HSF1 inhib = HSF1 inhibitors in luciferase reporter cells, primary screen, cell-based, NIH3T3, luminescence; NIH3T3-HGL HSE-luciferase, MG132-induced, luminescence 8 h; stronger effect = lower value; activity change, negative = inhibition, % at 7.5 µM (by protocol); actives 0.77% (n = 300,000); AID 2098, 2009;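 active = more than half of replicate wells show activity change below -50%, luminescence cut by over half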;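 also: luciferase reports HSF-1 transcriptional activity via heat shock element; 0% = median of DMSO wells and -100% = zero luminescence signal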
Active calls of the source: *; / = no result given.

SMILES | DAX1 inh | HSF1 activator | AHR activator | HSP90 refold inh | FXN GAA850 act | HSF1 inhib
Cc1ccc(C(=O)OCC(=O)N2CCC(C)CC2)cc1S(=O)(=O)N1CCOCC1 | -1 | / | / | / | -1 | /
O=C1Nc2ccccc2/C1=C/c1ccccc1Cl | -1 | 11 | 59* | 0 | 2 | 2
O=C(c1ccccc1)c1ncc(C(F)(F)F)cc1Cl | 0 | -35 | -2 | 0 | 0 | -21
CC/C(=N\NC(=O)Cc1ccc(Br)cc1)c1cccs1 | 0 | 19 | / | 1 | 0 | -7
C=CCn1c(C)nnc1SCC(=O)Nc1oc(C)c2c(C)n[nH]c(=O)c12 | 4 | 4 | 2 | / | 0 | -6
COc1ccc(NCc2nnc(SCC(=O)Nc3cc(C)cc(C)c3)o2)cc1 | 1 | 7 | 9 | 4 | 3 | -1
CCNC(=O)C(=O)Nc1ccc([N+](=O)[O-])cc1 | 4.7* | -6 | -2 | 3 | 2 | 9
COc1ccc(-c2cc(C(=O)N3CCCCCC3)c3ccccc3n2)c(OC)c1 | 0 | 79* | 4 | 2 | -2 | 26
O=c1c2ccccc2[nH]c(=S)n1Cc1ccccc1 | 0 | 7 | 0 | -5 | 1 | -1
CC(=O)Nc1ccc(NC(=O)CSc2nc3c([nH]c4ccccc43)c(=O)n2-c2ccccc2F)cc1 | 1 | -4 | 58* | -2 | -1 | 3
O=[N+]([O-])c1ccc2[nH]nc(-c3ccccc3)c2c1 | 0 | 10 | -1 | -1 | 2 | -6
CNC(=S)N(CCc1c(C)[nH]c2ccccc12)Cc1cccnc1 | 2 | -5 | 4 | 2 | 2 | 1
O=C1C(Cl)=C(Nc2ccccc2O)C(=O)N1c1ccccc1 | 2 | 34 | 55* | 4 | 1 | 24
O=C(CCCN1C(=O)c2ccccc2C1=O)Nc1nc2ccccc2[nH]1 | 4.8* | -23 | 17 | -5 | 0 | -5
COc1ccc(NC(=O)c2cc(C(C)C)on2)c(OC)c1 | 1 | 29 | 2 | -3 | 5 | 9
C[C@H](CO)N1C[C@H](C)[C@@H](CN(C)Cc2ccc3c(c2)OCO3)Oc2c(NC(=O)Cc3ccccc3)cccc2C1=O | 0 | / | 1 | / | -8 | /
CCOc1cc(/C=C2/C(=O)ON=C2C)ccc1OCc1ccc(F)cc1 | 0 | 63* | 1 | -1 | 1 | 22
COc1ccc(NC(=O)C2CCCC2)cn1 | 0 | 9 | 1 | -4 | 0 | -5
CC1(C(=O)NS(=O)(=O)c2cccc(OC(F)F)c2)CCN1C(=O)Cc1ccsc1 (stereo not given) | / | / | / | / | 0 | /
COc1ccc(CCC(=O)NNC(=O)Nc2ccc(C(C)=O)cc2)cc1 | -1 | 2 | 0 | -1 | 0 | -4
Cc1ccc(/C=c2\s/c(=C(/C#N)C(=O)N3CCCC3)n(Cc3ccco3)c2=O)s1 | -1 | 90* | 0 | 12 | 5 | 50
CCN(C[C@H]1N[C@@](Cc2ccccc2)(C(=O)OC)[C@H]2C(=O)N(Cc3ccccc3)C(=O)[C@@H]12)S(=O)(=O)c1ccc(OC)cc1 | 0 | / | 2 | / | -5 | /
C=CCSc1nc(-c2ccc(OC)cc2)c(C#N)c(=O)n1CC=C | -2 | 65* | / | -1 | -2 | 20
Cc1ccc(C)c(NCC(O)c2ccccc2)c1 (stereo not given) | -3 | 7 | 52* | 1 | -1 | 3
CCN(CC)S(=O)(=O)c1ccc(C(=O)OCC(=O)N2CCN(C(=O)c3ccco3)CC2)cc1 | 0 | 53* | 1 | -3 | -2 | 14
SMILES | DAX1 inh | HSF1 activator | AHR activator | HSP90 refold inh | FXN GAA850 act | HSF1 inhib
O=C(COC(=O)c1ccccc1Cl)NC1CCCCCC1 | 1 | / | 1 | / | 5 | /
Cc1cc(NC(=O)c2ccc3nccnc3c2)ccc1Br | 2 | / | 64* | / | 3 | /
Cc1cc(-c2nnc(CCC(=O)N3CCN(Cc4cccc(F)c4)CC3)o2)c(C)o1 | 6.3* | 11 | 2 | 0 | 4 | 4
O[C@@H]1C2CCCC1[C@]1(O)CCCCC1C2 (stereo not given in full) | -1 | 53* | 0 | 4 | -3 | 38
Cc1oc(S(=O)(=O)N(C)C)cc1C(=O)Nc1ccc(Cl)cc1 | 0 | 55* | -7 | 2 | 1 | 15
COc1ccc(N(CC(=O)NCCC2=CCCCC2)S(=O)(=O)c2ccccc2)cc1OC | 0 | 4 | 0 | -2 | 2 | 1
COc1cccc(/C=N/n2c(-c3n[nH]c4c3CCC4)n[nH]c2=S)c1OC | 1 | 0 | 51* | 0 | 2 | -3
Cc1ccc(/C=C2\SC(=S)N(CCC(=O)N3CCOCC3)C2=O)cc1 | -1 | -11 | 0 | 3 | 0 | -2
Cc1ccc(C(=O)Nc2cc(Cl)ccc2OC(=O)c2ccc(C)cc2)cc1 | / | 3 | 53* | -4 | / | -3
Cc1occc1-c1nc(-c2ccccn2)no1 | -1 | 50 | 6 | 12 | -2 | 12
O=C(C[C@@H]1C/C=C\CCC(=O)O[C@H](c2ccccc2)CNC1=O)N[C@H](CO)Cc1ccccc1 | 1 | / | -1 | / | -2 | /
CC(C)CCNC(=O)c1ccc2c(SCC(=O)O)c3c(nc2c1)CCC3 | 1 | -89 | 0 | 0 | -1 | -86*
CC1=Nc2ccccc2/C1=C\c1sc(Nc2ccc(C)cc2)nc1O | 0 | 19 | 79* | -6 | -1 | 10
COc1ccc(C(=O)OCc2ccccc2C#N)cc1S(=O)(=O)N1CCOCC1 | 0 | / | / | / | 2 | /
Cc1oc(-c2ccccc2)cc1C(=O)Nc1ccccc1 | -1 | -14 | 40 | 4 | 0 | 0
CC(=O)Nc1ccc(NC(=O)C2CCCN2C(=O)Nc2ccccc2[N+](=O)[O-])cc1 (stereo not given) | 0 | -37 | -1 | -2 | -1 | -23
O=C(/C=C\c1cn(-c2ccccc2)nc1-c1ccccc1)Nc1nccs1 | -2 | -3 | 73* | -6 | 5 | 4
CC1=C(C(=O)Nc2cc(C(=O)N3CCN(c4cccc(C)c4C)CC3)ccc2C)SCCO1 | 0 | -5 | 0 | 1 | -2 | -3
CN(C)C(=S)Nc1nc2ccccc2s1 | -3 | 83* | / | 0 | 2 | 45
CCc1ccc(C(=O)Nc2ccc(C)c(NS(C)(=O)=O)c2)cc1 | / | 20 | 65* | -3 | -1 | 7
Cc1ccc(OCc2ccccc2C)c([N+](=O)[O-])n1 | 0 | 0 | -8 | 2 | 5 | -4
COc1ccc(/C(N)=N/OC(=O)CSc2ccccc2)cc1OC | 2 | 62* | 1 | 2 | 4 | 59
Cc1ccc(C(=O)/C=C/c2ccc(-c3ccc(C)cc3)o2)cc1 | 0 | 56* | 4 | -5 | 4 | 27
Cc1ccc(C(=O)/C=C/c2c[nH]c3ccccc23)cc1 | 2 | 40 | 52* | 1 | 6 | 14
Fc1ccc(Nc2ccc3ccccc3n2)c(F)c1 | -2 | -22 | -4 | 34* | 1 | 0
O=S(=O)(c1ccccc1)N1CCC(O)(CSc2ccc(F)cc2)CC1 | -3 | -14 | -4 | 2 | 1 | -3
Cc1cccc(C)c1-n1c(C)cc(/C=N\Nc2ccc([N+](=O)[O-])cn2)c1C | 1 | 14 | 8 | 9 | 4 | 17
